{"source": "PubChem BioAssay (EPA / NIEHS)", "note": "Records with an inconclusive call do not appear. The source made the active and inactive calls. The calls were made as follows: active = hit-call score of the fitted dose curve at least 0.9, where 1 is the maximum; inconclusive = response in the unintended direction; inactive = score below 0.9.", "data": [{"test": "ACEA_ER_80hr: ACEA Biosciences xCELLigence Real-Time Cell Analysis on Estrogen Receptor Agonism for Proliferation (AID 2282667)", "settings": "T47D proliferation, impedance (xCELLigence), 80 h", "procedure,_shortened": "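Real-time electrical impedance tracked growth of the human breast line T47D, with the 80 h post-dosing value used. Dosing spanned eight 1:4 steps down from a 100 uM final top concentration, run in duplicate.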", "values": [{"smiles": "C[C@H]1O[C@@H](O[C@H]2[C@@H](O)C[C@H](O[C@H]3[C@@H](O)C[C@H](O[C@H]4CC[C@@]5(C)[C@H](CC[C@@H]6[C@@H]5CC[C@]5(C)[C@@H](C7=CC(=O)OC7)CC[C@]65O)C4)O[C@@H]3C)O[C@@H]2C)C[C@H](O)[C@@H]1O", "outcome": "inactive"}, {"smiles": "CC(C)c1cccc(C(C)C)c1O", "outcome": "inactive"}, {"smiles": "NNC(=S)NN", "outcome": "inactive"}, {"smiles": "COC(=O)Cc1ccccc1", "outcome": "inactive"}, {"smiles": "CCOP(=S)(OCC)SCSP(=S)(OCC)OCC", "outcome": "inactive"}, {"smiles": "CN(CCCC(=O)c1cccnc1)N=O", "outcome": "inactive"}, {"smiles": "CCC(C)c1cccc(C(C)CC)c1O", "note": "(stereo not drawn)", "outcome": "inactive"}, {"smiles": "COC[C@H](C)N(C(=O)CCl)c1c(C)csc1C", "outcome": "inactive"}, {"smiles": "O=P(O)(O)CN(CP(=O)(O)O)CP(=O)(O)O", "outcome": "inactive"}, {"smiles": "NC(=O)CF", "outcome": "inactive"}, {"smiles": "CCCCCCCCSC(=O)Oc1cc(Cl)nnc1-c1ccccc1", "AC50": "50000 nM (active)"}, {"smiles": "O=C1C(Cl)=C(Cl)C(=O)c2ccccc21", "outcome": "inactive"}, {"smiles": "CC(=O)C(Cl)C(=O)N(C)C", "note": "(stereo not drawn)", "AC50": "272 nM (active)"}, {"smiles": "NC(=S)Nc1ccccc1", "outcome": "inactive"}, {"smiles": "CCOP(=S)(OCC)SCCS(=O)(=O)CC", "outcome": "inactive"}, {"smiles": "COP(=O)(OC)OC", "outcome": "inactive"}, {"smiles": "CN(C)P(=O)(N(C)C)N(C)C", "outcome": "inactive"}, {"smiles": "CCOP(OCC)OCC", "outcome": "inactive"}, {"smiles": "CCN(CC)C(=O)Cl", "outcome": "inactive"}, {"smiles": "Clc1ccc(C2(Cn3cncn3)CC(Br)CO2)c(Cl)c1", "note": "(stereo not drawn)", "outcome": "inactive"}, {"smiles": "Clc1nc(Cl)nc(Cl)n1", "outcome": "inactive"}, {"smiles": "Cc1ccc(N)cc1Cl", "outcome": "inactive"}, {"smiles": "CC1CN1P(=O)(N1CC1C)N1CC1C", "note": "(stereo not drawn)", "outcome": "inactive"}, {"smiles": "CCc1ccccc1C", "AC50": "87.9 nM (active)"}, {"smiles": "CC(C#N)CCC#N", "note": "(stereo not drawn)", "outcome": "inactive"}, {"smiles": "COC(=O)c1sccc1S(=O)(=O)NC(=O)Nc1nc(C)nc(OC)n1", "outcome": "inactive"}, {"smiles": "CCOC(=O)/C=C(C)/C=C/C[C@@H](C)CCCC(C)C", "outcome": "inactive"}, {"smiles": "c1ccc(N=NNc2ccccc2)cc1", "outcome": "inactive"}, {"smiles": "C=C(C)C#N", "outcome": "inactive"}, {"smiles": "CCCCCCCCC(=O)NCc1ccc(O)c(OC)c1", "outcome": "inactive"}, {"smiles": "CCCCCCCCCCCCCCCC[n+]1ccccc1", "AC50": "81 nM (active)"}, {"smiles": "CCc1ccccc1N", "outcome": "inactive"}, {"smiles": "C=CC(=O)N(C)C", "outcome": "inactive"}]}]}
